An excerpt weighted towards active compounds, which were near 3.1% of everything screened.
C8 TRAIL sens – viability loss with TRAIL in NB7+C8 cells, primary screen, TRAIL sensitizer project, cell-based, ATPlite luminescence. inhibition (viability loss, TRAIL sensitization), % at 10 µM. actives 1% (n = 360,000);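 active = compounds causing at least 50% loss of cell viability in the single-dose screen, relative to plate controls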
KKLEB cytotox – cytotoxicity in KKLEB CF airway cells, primary screen, cytotoxicity control for CF NF-kB inhibitor project, cell-based, uHTS, fluorescence assay plates; actives 0.36% (n = 360,000); activity change (cytotoxicity), % at 5 µM; KKLEB CF airway cells viability, ATPlite luminescence, overnight; hits give low values; cells stimulated with P. aeruginosa culture filtrate;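 active = corrected activity change at or below -50% at 5 µM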
HIF-2a block – HIF-2a reporter inhibitors, primary screen, luminescence, 786-0 RCC cells | inhibition, % at 18.8 µM | 786-0 RCC cells HIF-2a reporter, luciferase luminescence, overnight | actives 0.72% (n = 360,000);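 active = inhibition of the luminescence signal of 40% or more relative to plate controls, in a single-dose primary screen at 18.75 µM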
PPC-1+TRAIL kill – compounds killing PPC-1 cancer cells with TRAIL present, primary screen, TRAIL potentiator project, ATPLite luminescence, uHTS | actives 0.41% (n = 220,000) | PPC-1 cells + TRAIL, ATPLite viability luminescence | cell killing (% activity), % at 4 µM or 5 µM;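 active = cell killing above 50% in the first pass at 4 µM, then a duplicate retest at 5 µM averaging 50% or more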
Peg3 promoter – Peg3 promoter-driven luciferase inhibitors, primary screen, cell-based, HeLa, luciferase luminescence; HeLa PEG-Prom luciferase reporter, overnight; inhibition, % at 20 µM; actives 1.7% (n = 360,000);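 active = inhibition of at least 50% at 20 µM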
CF NFkB block – inhibitors of PAF-induced NF-kB signaling, primary screen, cell-based, GFP fluorescence, uHTS | KKLEB NF-kB-GFP reporter, GFP fluorescence overnight | inhibition, % at 5 µM | actives 0.86% (n = 360,000) | AID 588850, 2011;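 active = at least 50% inhibition at 5 µM, scaled per plate between neutral and stimulator controls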;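 note: PAF is a Pseudomonas aeruginosa culture filtrate used as stimulus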
Numbers stand for hits; – = inactive; · = no result given.

SMILES | C8 TRAIL sens | KKLEB cytotox | HIF-2a block | PPC-1+TRAIL kill | Peg3 promoter | CF NFkB block
COc1ccc2nc(NC(=O)c3cccc(-c4cc5ccccc5oc4=O)c3)sc2c1 | – | -54 | – | – | 99 | 60
CCOC(=O)OCC(=O)C1(O)CCC2C3CCC4=CC(=O)CCC4(C)C3C(O)CC21C (stereo not drawn) | – | – | – | · | – | 68
CCOC(=O)CSc1nnc(NC(=O)c2ccc3c(c2)OCO3)s1 | 69.7 | – | 53.8 | · | – | –
Nc1ncc2[nH]c(N)nc2n1 | – | – | – | · | – | –
CC(C)n1cc(CN2CCC(C(=O)Nc3cccc(-c4cscn4)c3)CC2)cn1 | – | – | – | · | – | –
Cc1ccc(-n2[nH]c(C)c(/C=N/NC(=O)c3ccc(O)cc3O)c2=O)cc1 | 73 | – | – | · | – | –
N#Cc1c([N+](=O)[O-])cc([N+](=O)[O-])cc1S(=O)(=O)Cc1ccccc1 | – | -62 | 94 | · | 98 | 82
CC(C)C1C(=O)N(Cc2cn(CCC3OCCO3)nn2)CCS(=O)(=O)N1Cc1ccc(-c2ccc(F)cc2Cl)cc1 (stereo not drawn) | – | – | – | · | – | –
COc1ccc(NC(=O)C[C@H]2C(=O)N(CCc3ccccc3)C[C@@H]2Cc2ccccc2)cc1 | – | – | – | · | – | –
COC(=O)C1=C(C(=O)OC)[C@@H]2N(Cc3ccccc3)c3ccccc3[C@@]23C[C@@H](C(=O)OC)N(C(C)=O)C3=N1 | – | – | – | – | – | –
COc1cc2ccccc2cc1C(=O)Nc1ccc(N2CCN(C(=O)C(C)C)CC2)cc1 | – | – | – | · | 77 | –
CC1(C(=O)NS(=O)(=O)c2ccc(Cl)cc2)CCN1C(=O)c1ccccc1CCc1ccccc1 (stereo not drawn) | – | – | – | · | – | –
COc1cccc(NC(=O)c2oc3ccccc3c2NC(=O)c2ccc3c(c2)OCO3)c1 | – | – | – | – | – | –
O=C(c1cc(C2CC2)nn1-c1ccccc1)N1CCN(S(=O)(=O)c2c(F)cccc2F)CC1 | – | – | – | · | – | –
c1ccc(CN2CCN(c3ncnc4c3[nH]c3ccccc34)CC2)cc1 | – | – | – | – | 56 | –
CC(Oc1cccc(Cl)c1)C(=O)N1CCCN(C)CC1 (stereo not drawn) | – | – | – | · | – | –
Fc1cc2[nH]c(=S)[nH]c2c(Br)c1N1CCSCC1 | – | – | – | · | – | –
CCN(CC)CCOC(=O)/C=C/c1ccccc1 | – | – | – | – | – | –
CCOc1cc(/C=C2/NC(=S)NC2=O)ccc1OCc1ccc([N+](=O)[O-])cc1 | – | – | – | – | 50.8 | –
C[C@@H]1CN([C@@H](C)CO)C(=O)CCCn2nncc2CO[C@@H]1CN(C)C(=O)Nc1ccnc(N2CCOCC2)c1 | – | – | – | · | – | –
CCN1CCN(CCCNC(=O)c2ccc3c(Cl)c4c(nc3c2)CCCC4)CC1 | – | – | – | · | 73.6 | –
COc1ccc(N(C)S(=O)(=O)c2cccc(C(=O)Nc3nc4ccccc4[nH]3)c2)cc1 | – | – | – | – | – | –
CC1(C(=O)NS(=O)(=O)c2ccc3ccccc3c2)CCN1C(=O)Cc1ccc(Cl)cc1Cl (stereo not drawn) | – | – | – | · | – | –
CC1=CN2C(=N)/C(=C/c3ccc(C)o3)C(=O)N=C2S1 | 54 | – | – | – | – | –
N#Cc1ccccc1OCCCN1CCC(C(O)(c2ccccc2)c2ccccc2)CC1 | – | · | – | · | · | ·
SMILES | C8 TRAIL sens | KKLEB cytotox | HIF-2a block | PPC-1+TRAIL kill | Peg3 promoter | CF NFkB block
Cc1ccc(Sc2nc(-c3ccccc3)nnc2C(F)(F)F)cc1 | – | – | – | – | 105 | –
O=C(NCc1ccccc1)c1ccc(-c2cn[nH]c2)c2ccoc12 | – | -67 | – | · | – | 54
Fc1ccc(CNC(=S)Nc2cccc(C(F)(F)F)c2)cc1 | – | – | – | – | 69 | –
CCCC[n+]1ccn(C2=C([O-])c3ccccc3C(=O)/C2=N\S(=O)(=O)c2ccccc2)c1 | 51 | – | – | – | – | –
CCOc1cc(C(=O)N2CCC(CC3CC(c4ccc(Cl)cc4)=NO3)(C(=O)NCC3CCCCC3)CC2)cc(OCC)c1OCC (stereo not drawn) | – | – | – | · | – | –
O=C(CSc1nc2ccccc2[nH]1)Nc1nc(-c2cccc(Br)c2)cs1 | – | – | – | – | – | –
O=C(NCCN1CCOCC1)c1ccc(NC(=O)c2ccc(Br)o2)cc1 | – | · | – | · | · | ·
N#Cc1ccc(C(=O)N2CCCCC2c2cc(C(=O)Nc3cccc(C#N)c3)no2)cc1 (stereo not drawn) | – | – | – | · | – | –
CN1C2=NCCN2C(=O)c2cc(Cl)ccc21 | – | – | – | – | – | –
COc1ccc(-c2cc3ccc(F)cc3cn2)cc1 | 57 | – | – | · | – | –
Cc1ccc(NC(=O)c2nc[nH]c2C(=O)NCCCCCNC(=O)OC(C)(C)C)cc1 | – | – | – | · | – | –
CCN1CCN(S(=O)(=O)c2ccc(Cl)c(C(=O)N(C)Cc3cccs3)c2)CC1 | – | -51.8 | – | · | – | –
O=[N+]([O-])c1ccc(O)c(/C=N/NC(=S)Nc2ccc(Cl)cc2Cl)c1 | – | – | – | – | – | –
C=CCn1c(SCC(=O)Nc2ccccc2OC)nc2c([nH]c3ccccc32)c1=O | – | -57.0 | – | · | – | 55.4
CCCCN1C[C@H](c2ccccc2)[C@@H](CC(=O)NC)C1=O | – | – | – | · | – | –
COCCCNC(=O)Cn1cc(/C=C(\C#N)C(=O)NC2CC2)c2ccccc21 | – | – | – | · | – | –
Cc1ccc(C(=O)Nc2ncc3c(n2)CC(c2ccco2)CC3=O)cc1 (stereo not drawn) | – | – | – | – | – | –
CC[C@](C)(O)c1cc2ccccc2c(=O)o1 | – | – | – | · | – | –
CC(=O)OCC(=O)C1(O)CCC2C3CCC4=CC(=O)CCC4(C)C3C(O)CC21C (stereo not drawn) | – | – | – | · | – | 60
COc1cc(NC(=O)c2cc(-c3ccco3)on2)cc(OC)c1OC | – | – | – | · | – | –
CCN1C[C@@H]2[C@@H]3C(=O)N(Cc4ccccc4)C(=O)[C@@H]3[C@](CC)(C1=O)N2C(=O)c1ccc(F)cc1 | – | – | – | · | – | –
O=C(O)C1C2CCCCC2=C2CCCCC2C1C(=O)O (stereo not drawn) | – | – | – | – | 53 | –
CCCNC(=O)C1(C)CCN(C(=O)c2oc3ccccc3c2C)C1 (stereo not drawn) | – | – | – | · | – | –
Cc1ccccc1C(=O)Nc1cccc(NC(=O)c2ccc(-c3ccc(Br)cc3)o2)c1 | – | -53.4 | – | – | – | –
COc1ccc(-c2nc(-c3ccc(NC(=O)c4ccncc4)cc3)no2)cc1OC | 66 | – | – | – | 99 | –
Cc1cc(C(=O)OCC(=O)c2ccc(Cl)c([N+](=O)[O-])c2)c2cccc(C)c2n1 | – | – | – | – | – | –
CCOC(=O)c1ccc(NC(=O)c2nc[nH]c2C(=O)NCCCCNC(=O)c2[nH]cnc2C(=O)Nc2ccc(C(=O)OCC)cc2)cc1 | – | – | – | · | 97 | –
